# High-throughput results deposited in PubChem by Columbia University Molecular Screening Center.
# Compounds with a hit are over-represented: about 1.2% of the library has one in this group of screens.
# cytoskel mod: alters cytoskeleton assembly in HUVEC cells; inhibition, % at 2 µM; actives 0.18% (n = 91,000); HUVEC TNFa F-actin phalloidin imaging, high content; AID 836;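 active means inhibition above the batch mean plus 3 SD and confirmed as a hit by visual image inspection, cut at about 30% in these data, passing the limit was not always enough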
# TNFa cytotox: toxic to HUVEC cells under TNF alpha stimulation; HUVEC TNFalpha-stimulated, Hoechst cell count, imaging; cell count reduction, % at 2 µM; actives 0.17% (n = 93,000); AID 848;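 active means cell count reduction exceeding the screen mean by over 5 SD, scaled to untreated wells per plate, cut at about 78% in these data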;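 further: cells counted after 24 h of TNF alpha exposure following the 1 h pretreatment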
# E-sel TNF inh: TNF alpha driven E-selectin expression inhibition; HUVEC TNFa-induced E-selectin immunofluorescence, high content; inhibition, % at 2 µM; actives 0.71% (n = 120,000);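 active means inhibition above the batch mean plus 3 SD, and confirmed as a hit on visual image review, cut at about 43% in these data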;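 further: 0% = TNF-stimulated DMSO wells and 100% = unstimulated control wells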
# VCAM1 TNFa inh: reduces TNF alpha induced VCAM1 expression in HUVEC | inhibition, % at 2 µM | AID 802 | actives 0.48% (n = 95,000) | HUVEC TNFa-induced VCAM-1 immunofluorescence, high-content imaging;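 active means inhibition above the batch mean plus 3 SD, with images confirmed as a hit by eye, cut at about 37% in these data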;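 further: 0% = TNF-stimulated DMSO wells and 100% = unstimulated control wells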
# * hit, by the source's call; . = not tested or not shown.
SMILES,cytoskel mod,TNFa cytotox,E-sel TNF inh,VCAM1 TNFa inh
CC1=NNC(=O)/C1=C\c1cn(-c2ccccc2)nc1-c1ccc(Cl)cc1,16,84*,17,99*
O=C(COC(=O)CNC(=O)c1ccc(Br)o1)Nc1ccc2c(c1)OCCO2,32,-8,27,6
O=C(Oc1ccc2c(c1)C(=O)c1ccccc1CO2)c1ccccc1,-16,22,1,9
COc1ccc(N2C(=O)CC(NC3CCCCNC3=O)C2=O)cc1 (stereo unspecified),35*,-47,-5,11
O=S1(=O)C[C@@H](O)[C@@H](Nc2ccc(Cl)cc2)C1,-7,-4,-13,7
CC(C)=C1SC(N2CCN(c3ccc(C)cc3)CC2)=NC1=O,-4,-15,63*,12
CCC(=O)NCCCc1nc2ccccc2n1Cc1ccccc1F,.,.,-31,.
O=C(Nc1ccncc1)Nc1ccc(F)cc1F,-5,-22,-10,-10
CCN(CC)c1ccc2cc(C=O)c(=O)oc2c1,-2,-1,.,8
CC(=O)c1cccc(NS(=O)(=O)c2c(C)noc2C)c1,60*,-45,.,15
Cn1nnnc1SCC(=O)Nc1cc(C(C)(C)C)nn1-c1ccccc1,-63,-4,.,12
CCCC1=Nc2cc(C(=O)NCCCOC(C)C)ccc2Sc2ccccc21,4,-5,47,-6
COc1cccc(-n2nc(C#N)c(Cl)cc2=O)c1,.,.,98*,.
CCCCn1cnc2c1c(=O)[nH]c(=O)n2CCCC,35*,-52,-5,0
O=C(CSc1nnc(Cc2cc(=O)[nH]c(=O)[nH]2)n1-c1ccc(F)cc1)N1CCCCC1,-16,18,-6,-15
CCOc1ccccc1N1CCN(C(=O)c2cccc(-c3ccc(O)cc3)c2)CC1,23,-1,2,44*
CCC(Sc1ccc2nnc(-c3ccc(OC)c(OC)c3)n2n1)C(=O)O (stereo unspecified),25,-11,0,-9
COc1cc(C2C3=C(Nc4ncnn42)c2ccccc2CC3)cc(OC)c1OC (stereo unspecified),-10,59,.,88*
COc1cc(NC(=O)CN2C(=O)NC(C)(CC(C)C)C2=O)cc(OC)c1 (stereo unspecified),43,-41,3,93*
CCCOC(=O)C1C2C=C[C@]3(CN(CCc4ccccc4)C(=O)[C@H]13)O2 (stereo partly specified),6,82*,.,93*
CC(C)Cn1c(-c2cccs2)nc2ccccc21,-8,4,85*,-3
CCOC(=O)CSc1nnc(-c2cccnc2)o1,-2,.,4,4
COCCCNCCCCOc1ccc(OCc2ccccc2)cc1,.,.,66*,.
CC(C)CC(=O)n1sc(NC(=O)c2ccccc2)nc1=O,50,-29,100*,10
Clc1ccc(C2=Nn3c(nnc3-c3cccnc3)SC2)s1,-9,72,.,78*
SMILES,cytoskel mod,TNFa cytotox,E-sel TNF inh,VCAM1 TNFa inh
CCCC1=Nc2cc(C(=O)NCCCOCC)ccc2Sc2ccccc21,-46,74,-9,94*
CC1=C(C#N)C(Nc2cccc(C)n2)(C(F)(F)F)C(=O)N1 (stereo unspecified),-29,82*,.,91*
CC(OC(=O)C(NC(=O)c1ccco1)C(C)C)C(=O)Nc1ncc(Cl)cc1Cl (stereo unspecified),1,-25,.,12
COc1ccc(C(C)(C)C)cc1S(=O)(=O)N1CCN(C)CC1,21,-22,11,93*
CC(=O)N1N=C(c2ccccc2)OC1c1ccc([N+](=O)[O-])s1 (stereo unspecified),.,.,-1,.
CS(=O)(=O)C1=NSC2=NC(=O)/C(=C\c3cccn3-c3ccc(Cl)cc3)C(=N)N21,.,.,100*,.
COC(=O)N/N=C(\C)c1ccco1,.,.,-13,.
CN(C)C=Nc1nonc1N,28,-12,-24,4
COC(=O)Nc1nc(-c2ccccc2)c(C(=O)c2ccc(Cl)cc2)s1,4,-6,30,5
O=C(NC12CCC(O)C(SC1)/C2=N/O)c1ccccc1 (stereo unspecified),-43,-36,-13,21
O=C(Cc1cccc2ccccc12)NN1C(=O)C2C(C1=O)C1C=CC2C12CC2 (stereo unspecified),.,.,47,.
COc1cc(C2C(C#N)=C(N)Oc3cc(C)n(CCc4ccccc4)c(=O)c32)cc2c1OCO2 (stereo unspecified),.,.,95*,.
N#Cc1ccc(COC(=O)C2CCC(=O)N2)cc1 (stereo unspecified),8,-34,45,-1
COc1ccc(N2CCN(S(=O)(=O)c3ccc4c(c3)OCCO4)CC2)cc1,.,.,-9,.
COc1ccc(C(=O)Nc2ccc(C3=NNC(=O)CC3C)cc2NC(=O)c2ccc(OC)cc2)cc1 (stereo unspecified),.,.,-29,.
O=C(c1cnsn1)N1CCN(c2ccccc2)CC1,20,-5,-8,-28
